Laboratory results reported in the supplement of paper PMC12067926.

These compounds were tested on Community 10 (assay: relative growth (AUC of 72 h growth curve relative to DMSO control, dAUC) (ratio); higher = more growth (less inhibition), active = hit call of the paper). Conditions: 20 µM;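 active = growth AUC significantly below the DMSO wells by Dunnett test; inactive = the rest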.
Experimental: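 Environmental bacterial isolates (Iceland stream sediment and Silwood Park soil) and whole stream-sediment communities were grown in LB from a 1:100 dilution with each pesticide at 20 µM (1% DMSO). A600 was read hourly for 72 h and the area under a spline-fitted growth curve (AUC) was computed. dAUC is the mean AUC of 3 biological replicates divided by the mean AUC of the DMSO controls. Significance was tested by Dunnett's test against the DMSO control.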
With `COP(=O)(OC)OC=C(Cl)Cl` the relative growth was 1.04 (inactive). For `CO/C=C(/C(=O)OC)c1ccccc1Oc1cc(Oc2ccccc2C#N)ncn1`, the relative growth was 0.868 (inactive). For `CN/C(=N\[N+](=O)[O-])NCc1cnc(Cl)s1`, the relative growth was 0.931 (inactive). `CC1(C)CON(Cc2ccccc2Cl)C1=O` was tested, and the relative growth was 0.791 (inactive). In the case of `CC1(C)[C@H](/C=C(\Cl)C(F)(F)F)[C@@H]1C(=O)OC(C#N)c1cccc(Oc2ccccc2)c1` (stereo not given in full), the relative growth was 0.816 (inactive). With `CC[C@H](C)[C@H]1O[C@]2(C=C[C@@H]1C)C[C@@H]1C[C@@H](C/C=C(\C)[C@@H](O[C@H]3C[C@H](OC)[C@@H](O[C@H]4C[C@H](OC)[C@@H](O)[C@H](C)O4)[C@H](C)O3)[C@@H](C)/C=C/C=C3\CO[C@@H]4[C@H](O)C(C)=C[C@@H](C(=O)O1)[C@]34O)O2.CO[C@H]1C[C@H](O[C@H]2[C@H](C)O[C@@H](O[C@@H]3/C(C)=C/C[C@@H]4C[C@@H](C[C@]5(C=C[C@H](C)[C@@H](C(C)C)O5)O4)OC(=O)[C@@H]4C=C(C)[C@@H](O)[C@H]5OC/C(=C\C=C\[C@@H]3C)[C@]54O)C[C@@H]2OC)O[C@@H](C)[C@@H]1O` the relative growth was 0.898 (inactive). `CC(Oc1ccc(Oc2ncc(C(F)(F)F)cc2Cl)cc1)C(=O)O` (stereo not given) was tested, and the relative growth was 0.793 (inactive). For `CO/N=C(/C(=O)OC)c1ccccc1CO/N=C(\C)c1cccc(C(F)(F)F)c1`, the relative growth was 0.708 (inactive). With `COP(=S)(OC)Oc1ccc(SC)c(C)c1` the relative growth was 0.993 (inactive). With `COCC(=O)N(c1c(C)cccc1C)C(C)C(=O)OC` (stereo not given) the relative growth was 1.06 (inactive). In the case of `CC(C)OC(=O)C(C(=O)OC(C)C)=C1SCCS1`, the relative growth was 0.804 (inactive). In the case of `CON(C)C(=O)Nc1ccc(Cl)c(Cl)c1`, the relative growth was 1.03 (inactive). With `CCCCN(CCCC)SN(C)C(=O)Oc1cccc2c1OC(C)(C)C2` the relative growth was 0.824 (inactive). With `CCCC1COC(Cn2cncn2)(c2ccc(Cl)cc2Cl)O1` (stereo not given) the relative growth was 0.868 (inactive). `CCOCN(C(=O)CCl)c1c(C)cccc1CC` was tested, and the relative growth was 0.858 (inactive). `CC(C)(C)C(O)(CCc1ccc(Cl)cc1)Cn1cncn1` (stereo not given) was tested, and the relative growth was 0.835 (inactive). For `O=C(Nc1ccccc1-c1ccc(Cl)cc1)c1cccnc1Cl`, the relative growth was 1.05 (inactive). With `CCOC(=O)CC(SP(=S)(OC)OC)C(=O)OCC` (stereo not given) the relative growth was 0.992 (inactive). `CC(C)CC(C)c1sccc1NC(=O)c1cn(C)nc1C(F)(F)F` (stereo not given) was tested, and the relative growth was 0.715 (inactive). With `COc1ncc(F)c2nc(S(=O)(=O)Nc3c(F)cccc3F)nn12` the relative growth was 1.04 (inactive). In the case of `CCCCCCCCCCCCNC(=N)N`, the relative growth was 0.505 (active). `CCOc1ccc(C(C)(C)COCc2cccc(Oc3ccccc3)c2)cc1` was tested, and the relative growth was 1.02 (inactive). For `C#CCOc1ccc(CCNC(=O)C(OCC#C)c2ccc(Cl)cc2)cc1OC` (stereo not given), the relative growth was 0.982 (inactive). For `CNC(=O)CSP(=S)(OC)OC`, the relative growth was 0.887 (inactive). With `COCc1cnc(C2=NC(C)(C(C)C)C(=O)N2)c(C(=O)O)c1` (stereo not given) the relative growth was 0.96 (inactive). `Fc1ccc([C@]2(Cn3cncn3)O[C@H]2c2ccccc2Cl)cc1` (racemic) was tested, and the relative growth was 0.962 (inactive). With `C/C(=N\C#N)N(C)Cc1ccc(Cl)nc1` the relative growth was 1.15 (inactive). With `N#Cc1cc(Br)c(O)c(Br)c1` the relative growth was 0.931 (inactive). `CCOc1cc(Oc2ccc(C(F)(F)F)cc2Cl)ccc1[N+](=O)[O-]` was tested, and the relative growth was 0.824 (inactive). In the case of `ClC1C(Cl)C(Cl)C(Cl)C(Cl)C1Cl` (stereo not given), the relative growth was 0.844 (inactive). For `O=C(NCCc1ncc(C(F)(F)F)cc1Cl)c1ccccc1C(F)(F)F`, the relative growth was 0.806 (inactive). For `CCc1nn(C)c(C(=O)NCc2ccc(Oc3ccc(C)cc3)cc2)c1Cl`, the relative growth was 0.804 (inactive). With `O=C1C=C(N(Cc2ccc(Cl)nc2)CC(F)F)CO1` the relative growth was 0.814 (inactive). For `Cc1nc(N(C)C)nc(OC(=O)N(C)C)c1C`, the relative growth was 0.979 (inactive). With `CCCN(CCOc1c(Cl)cc(Cl)cc1Cl)C(=O)n1ccnc1` the relative growth was 0.868 (inactive). For `CCC(C)c1ccccc1OC(=O)NC` (stereo not given), the relative growth was 1.08 (inactive). `Cc1nnc(-c2ccccc2)c(=O)n1N` was tested, and the relative growth was 0.899 (inactive). `C[C@@H]1[C@@H](c2ccc(Cl)cc2)SC(=O)N1C(=O)NC1CCCCC1` was tested, and the relative growth was 1.03 (inactive). `CC[C@H]1CCC[C@H](O[C@H]2CC[C@H](N(C)C)[C@@H](C)O2)[C@@H](C)C(=O)C2=C[C@@H]3[C@@H](C=C(C)[C@@H]4C[C@@H](O[C@@H]5O[C@@H](C)[C@H](OC)[C@@H](OC)[C@H]5OC)C[C@@H]34)[C@@H]2CC(=O)O1.CC[C@H]1CCC[C@H](O[C@H]2CC[C@H](N(C)C)[C@@H](C)O2)[C@@H](C)C(=O)C2=C[C@H]3[C@@H]4C[C@H](O[C@@H]5O[C@@H](C)[C@H](OC)[C@@H](OC)[C@H]5OC)C[C@H]4C=C[C@H]3C2CC(=O)O1` was tested, and the relative growth was 0.772 (inactive). With `Cc1cccc2sc3nncn3c12` the relative growth was 0.867 (inactive).
